Results filed as inconclusive are left out. Activity calls are given as the source filed them. Unless noted, calls follow the shape of the dose curve; as a rule, active = well fitted curve in the direction sought with a large enough effect; inconclusive = small, poorly fitted or top-dose-only effect, or another doubt; inactive = no such curve, though single readings can be large; an effect the other way counts as inactive or inconclusive.
Experiments:
[1] = target: Lysosomal acid glucosylceramidase (Homo sapiens) (UniProt P04062); test: Glucocerebrosidase-p2 (AID 348; in the data active = potency below about 10 µM; also: potency is read from the fitted curve at half-maximal effect); details: purified GBA, blue fluorogenic substrate, 40 min
How it was run: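 Compounds titrated from 0.6 nM upwards against 0.2 nM enzyme in pH 5.9 citric acid/KH2PO4, taurocholate, tween-20; blue fluorogenic substrate 80 uM, 40 min room temperature, stopped and read Ex 365/Em 440 for AC50.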

[2] = target: Cytochrome P450 1A2 (Homo sapiens) (UniProt P05177); test: p450-cyp1a2 (AID 410; calls by dose curve; also: potency is read from the fitted curve at half-maximal effect;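 as to activity change, negative = inhibition: -100% = full effect of reference inhibitor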); details: recombinant CYP1A2, luciferin-ME demethylation, luminescence; series mostly up to 57 µM
How it was run: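 Human CYP1A2 (20nM) demethylated Luciferin-ME at its Km (100uM) in 100mM KPO4. After 10 min compound preincubation, NADPH regeneration ran the reaction 60 min at room temperature. Luciferin was read by luminescence, normalized to 57 uM furafylline.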

[3] = NFAT Signaling Pathway (AID 444; active = well fitted curve in either direction with a large enough effect, not every such curve was filed as active;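 also: carbachol stimulus at about its EC50 of 1 µM final; % is scaled to controls: 0 for no effect and ±100 for the full control effect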); details: Jurkat NFAT-bla M1, carbachol, beta-lactamase ratio, 5 h; at 7.69 µM (top of the series) unless noted
How it was run: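 Jurkat cells with NFAT-driven β-lactamase reporter and co-expressed M1 receptor, stimulated with carbachol (final 1 uM, ~EC50), compound titration, 5 h at 37 °C. CCF4 loaded 1 h at RT; 460/530 nm ratio gave %activity and AC50.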

[4] = Stat Signaling Pathway (AID 446; active = well fitted curve in either direction with a large enough effect, not every such curve was filed as active;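 also: ME-180 cervical cancer cells given 40 pM IL-6 alongside compound; SIE-controlled beta-lactamase reporter measured as 460/530 nm FRET emission ratio; % is scaled to controls: 0 for no effect and ±100 for the full control effect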); details: ME-180 SIE beta-lactamase reporter, IL-6 stimulated, 5 h; at 7.69 µM (top of the series) unless noted
How it was run: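 ME-180 cells carrying a SIE-driven beta-lactamase reporter are stimulated with 40 pM IL-6 for 5 h at 37C in the presence of compound. The 460/530 nm FRET substrate ratio is read after 2.5 h at RT. Data are normalised to 300 pM IL-6 and to 125 nM JAK inhibitor controls.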

[5] = target: Glucocorticoid receptor (Homo sapiens) (UniProt P04150); test: GR-GFP Redistribution (AID 450;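 active = compounds whose dose series gives a full or clear partial fitted curve of increased nuclear translocation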; also: potency is read from the fitted curve at half-maximal effect); details: U2OS GR-GFP nuclear translocation, laser cytometry, 2 h
[6] = target: Glucocorticoid receptor (Homo sapiens) (UniProt P04150); test: GR-EFC Redistribution (AID 451; calls by dose curve; also: potency is read from the fitted curve at half-maximal effect); details: CHO-K1 GR-EFC translocation, beta-gal luminescence, 2 h
How it was run: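 CHO-K1 cells expressing nuclear EA and GR-ED fragments of b-gal; compounds titrated up to 46 uM final, 2 h at 37 C. GR nuclear translocation read as complemented b-gal luminescence after 1 h RT detection.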

[7] = target: 3',5'-cyclic-AMP phosphodiesterase 4B (Homo sapiens) (UniProt Q07343); test: qHTS Assay for Inhibitors of PDE-IV (AID 607; active = well fitted activation curve with a large enough effect in the main read-out, with a control signal flat, not every such curve was filed as active; also: % of control where 0% means no effect); details: HEK293 ACTOne CNG channel cells, membrane potential fluorescence; series mostly up to 22.9 µM
How it was run: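 HEK293 ACTOne cells with CNG channel (1000/well), endogenous PDE4; membrane potential dye, compounds up to 22.9 uM final. Fluorescence Ex 535/Em 590; RO 20-1724 (100 uM final) as reference.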

[8] = target: Cytochrome P450 3A4 (Homo sapiens) (UniProt P08684); test: qHTS Assay for Activators of Cytochrome P450 3A4 (AID 885); details: recombinant CYP3A4, Luciferin-PPXE luminescence, 60 min; series mostly up to 57.1 µM; also: nearly all actives have a fitted effect of over 65% in size
How it was run: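 Human CYP3A4 (20 nM) with Luciferin-PPXE at 25 uM (its KM) in 200 mM KPO4; 10 min compound preincubation, then NADPH regeneration and 60 min reaction at RT. Luciferin read by luminescence; normalized to 57 uM ketoconazole full inhibition.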

[9] = target: Cytochrome P450 2C19 (Homo sapiens) (UniProt P33261); test: qHTS Assay for Inhibitors and Substrates of Cytochrome P450 2C19 (AID 899); details: recombinant CYP2C19, luciferin-H EGE luminescence; series mostly up to 57.1 µM; also: % is scaled to controls: 0 for no effect and ±100 for the full control effect; nearly all actives have a fitted effect of over 60% in size
How it was run: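 5 nM human CYP2C19 with 10uM Luciferin-H EGE (at KM) in 50mM KPO4, compound preincubated 10 min at 37C, then NADPH regeneration for 60 min at 37C. Luciferin read by luminescence after detection reagent; normalized to 57uM ketoconazole as full inhibition.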

[10] = qHTS Assay for Lipid Storage Modulators (AID 1519; calls by dose curve); details: Drosophila S3 cells, BODIPY lipid droplet/cell ratio, laser cytometry, cells loaded with oleic acid; for activity change, negative = inhibition: at 57.5 µM (top of the series)
How it was run: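 Cells seeded at 5,000 per well were treated with compounds over a concentration series and loaded with oleic acid (400 uM, as added). Lipid droplet fluorescence (488 nm excitation, 500-530 nm channel) was read by laser-scanning cytometry and normalized to 20 uM Triacsin C.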

[11] = target: Dual specificity protein kinase CLK4 (Homo sapiens) (UniProt Q9HAZ1); test: qHTS Assay for Inhibitors of CDC-like Kinase 4 (Kinase-Glo Assay) (AID 1770); details: recombinant Clk4, Kinase-Glo ATP depletion luminescence; series mostly up to 66.7 µM; also: nearly all actives have a fitted effect of over 65% in size; also: potency is read from the fitted curve at half-maximal effect
How it was run: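 Luminescent ATP-depletion read-out (Kinase-Glo) after 4.5 h room-temperature reaction of Clk4 (25 nM final) with RS peptide (100 uM) and ATP (1 uM), pH 7.5 Tris buffer with MgCl2 and DTT.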

[12] = target: Dual specificity protein kinase CLK4 (Homo sapiens) (UniProt Q9HAZ1); test: qHTS Assay for Inhibitors of CDC-like Kinase 4 (ADP-Glo Assay) (AID 1771); details: recombinant CLK4, ADP-Glo luminescence; series mostly up to 80 µM; also: nearly all actives have a fitted effect of over 70% in size; also: potency is read from the fitted curve at half-maximal effect
How it was run: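 Clk4 (25 nM) was incubated 1 hr at room temperature with 100 uM RS repeat peptide and 1 uM ATP in buffer with 2 mM MgCl2, 0.5 mM EGTA, 2.5 mM DTT. ADP formed was quantified by ADP-Glo luminescence.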

[13] = target: Dual specificity protein kinase CLK4 (Homo sapiens) (UniProt Q9HAZ1); test: qHTS Assay for Inhibitors of CDC-like Kinase 4 (ADP-FP Assay) (AID 1795); details: Transcreener ADP fluorescence polarization; series mostly up to 50 µM; also: nearly all actives have a fitted effect of over 60% in size; also: potency is read from the fitted curve at half-maximal effect
How it was run: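 Kinase activity was measured as ADP production using Transcreener orange tracer (4 nM) and ADP antibody (1 ug/mL) fluorescence polarization, with ADP calculated from a calibration curve. The 1 h reaction contained 6.25 nM Clk4, 1 uM ATP and 100 uM RS peptide at pH 7.5 with Mg2+.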

[14] = target: Ubiquitin carboxyl-terminal hydrolase 1 (Homo sapiens) (UniProt O94782); test: Inhibitors of USP1/UAF1: Pilot qHTS (AID 504865); details: purified USP1/UAF1, Ub-rhodamine cleavage fluorescence; series mostly up to 54.9 µM;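 also: rhodamine fluorescence freed from ubiquitin-rhodamine substrate followed over time; top concentration of the series differs between compounds; % is scaled to controls: 0 for no effect and ±100 for the full control effect; nearly all actives have a fitted effect of over 35% in size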
How it was run: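 Deubiquitinase activity followed as kinetic rhodamine fluorescence release from 150 nM Ub-Rho. 1 nM USP1/UAF1 with compound, after 15 min room-temperature preincubation, in HEPES pH 7.8 buffer containing TCEP, EDTA, BSA and Tween-20.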

[15] = AP1 Signaling Pathway (AID 357; active = well fitted curve in either direction with a large enough effect, not every such curve was filed as active; also: % is scaled to controls: 0 for no effect and ±100 for the full control effect); details: ME-180 AP-1-bla reporter, EGF-induced, beta-lactamase ratio, 5 h; at 7.69 µM (top of the series) unless noted
How it was run: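 AP-1-bla ME-180 cells with beta-lactamase reporter under AP-1 response element, stimulated with EC50 EGF; compounds titrated, 5 hours at 37 degrees Celsius. CCF4 read at 460/530 nm ratio; positive and negative modulators judged by AC50.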

[16] = target: Mitogen-activated protein kinase 10 (Mus musculus) (UniProt Q61831); test: JNK3 AlphaScreen Assay (AID 530; active = well fitted curve in either direction with a large enough effect, not every such curve was filed as active;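 also: kinase came from lysate of stimulated human HepG2 cells; signal reports phosphorylation of biotinylated GST-cJun 1-79 at Ser73 with 10 µM ATP; % is scaled to controls: 0 for no effect and ±100 for the full control effect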); details: JNK3 lysate, c-Jun phosphorylation; series mostly up to 57.1 µM
How it was run: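 qHTS format: compounds tested as titrations against IL-1beta/TNF-alpha-activated HepG2 lysate JNK3 with biotin-GST-cJun substrate and 10 uM ATP at room temperature. Loss of anti-phospho-cJun AlphaScreen signal indicates inhibition.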

[17] = qHTS Assay for Identification of Small Molecule Agonists for Hypoxia Response Element Signaling Pathway (AID 914; active = well fitted activation curve with a large enough effect in the signal ratio, with a control signal flat, not every such curve was filed as active; the % refers to the signal ratio; also: % of control where 0% means no effect); details: ME-180 (cervical carcinoma) HRE-bla reporter, beta-lactamase ratio, CoCl2, 17 h; activation: stronger effect = higher value
How it was run: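 HRE-bla ME-180 cells, overnight plating in Opti-MEM with 0.5% dialyzed FBS; cpd titration + EC50 CoCl2, 17 h, 37 degrees Celsius; CCF4 2.5 h RT; 460/530 nm ratio; AC50.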

[18] = target: Cytochrome P450 3A4 (Homo sapiens) (UniProt P08684); test: qHTS Assay for Inhibitors and Substrates of Cytochrome P450 3A4 (AID 884); details: recombinant CYP3A4, Luciferin-PPXE luminescence; series mostly up to 57.1 µM; also: potency is read from the fitted curve at half-maximal effect; nearly all actives have a fitted effect of over 50% in size
How it was run: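 20 nM human CYP3A4 with 25 uM Luciferin-PPXE (at KM) in 200 mM KPO4, preincubated 10 min with compound; NADPH regeneration started a 60 min RT reaction. Luciferin detected by luminescence, normalized to 57 uM ketoconazole as full inhibition.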

[19] = measured here: cell count channel max response
[20] = measured here: lipid channel max response

Sequence of 3',5'-cyclic-AMP phosphodiesterase 4B (Homo sapiens) (Q07343 whole entry, looked up): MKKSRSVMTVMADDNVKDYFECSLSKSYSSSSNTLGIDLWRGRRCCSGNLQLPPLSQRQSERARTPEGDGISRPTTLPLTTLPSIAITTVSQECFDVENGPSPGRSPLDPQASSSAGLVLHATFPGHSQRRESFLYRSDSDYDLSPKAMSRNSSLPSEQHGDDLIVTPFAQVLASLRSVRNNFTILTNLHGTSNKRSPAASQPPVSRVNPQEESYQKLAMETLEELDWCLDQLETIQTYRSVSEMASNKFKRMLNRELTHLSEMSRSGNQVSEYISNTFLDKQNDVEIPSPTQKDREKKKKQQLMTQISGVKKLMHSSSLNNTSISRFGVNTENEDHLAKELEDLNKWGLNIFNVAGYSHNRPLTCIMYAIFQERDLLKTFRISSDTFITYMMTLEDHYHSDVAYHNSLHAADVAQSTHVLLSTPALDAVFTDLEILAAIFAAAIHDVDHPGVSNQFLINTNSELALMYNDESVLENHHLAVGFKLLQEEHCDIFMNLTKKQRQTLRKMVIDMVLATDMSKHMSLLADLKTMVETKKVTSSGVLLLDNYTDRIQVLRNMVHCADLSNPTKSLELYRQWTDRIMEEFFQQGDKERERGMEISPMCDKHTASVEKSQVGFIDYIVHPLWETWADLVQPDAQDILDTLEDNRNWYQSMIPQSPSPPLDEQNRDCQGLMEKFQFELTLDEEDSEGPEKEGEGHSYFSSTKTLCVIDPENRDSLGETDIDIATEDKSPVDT
Sequence of Cytochrome P450 1A2 (Homo sapiens) (P05177 whole entry, looked up): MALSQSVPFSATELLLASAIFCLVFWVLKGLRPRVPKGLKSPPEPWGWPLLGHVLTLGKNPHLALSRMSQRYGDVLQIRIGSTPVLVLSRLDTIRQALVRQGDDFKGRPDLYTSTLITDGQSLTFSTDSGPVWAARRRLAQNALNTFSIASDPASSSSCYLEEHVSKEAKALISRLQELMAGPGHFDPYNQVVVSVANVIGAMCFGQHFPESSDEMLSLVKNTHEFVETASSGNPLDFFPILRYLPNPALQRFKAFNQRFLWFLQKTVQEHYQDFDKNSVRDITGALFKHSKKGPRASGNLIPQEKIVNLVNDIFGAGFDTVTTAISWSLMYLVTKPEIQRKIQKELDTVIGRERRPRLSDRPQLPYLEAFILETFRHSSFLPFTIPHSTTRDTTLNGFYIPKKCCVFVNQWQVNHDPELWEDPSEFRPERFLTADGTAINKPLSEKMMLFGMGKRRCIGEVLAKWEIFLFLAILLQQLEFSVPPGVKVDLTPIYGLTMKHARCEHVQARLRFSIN
Sequence of Ubiquitin carboxyl-terminal hydrolase 1 (Homo sapiens) (O94782 whole entry, looked up): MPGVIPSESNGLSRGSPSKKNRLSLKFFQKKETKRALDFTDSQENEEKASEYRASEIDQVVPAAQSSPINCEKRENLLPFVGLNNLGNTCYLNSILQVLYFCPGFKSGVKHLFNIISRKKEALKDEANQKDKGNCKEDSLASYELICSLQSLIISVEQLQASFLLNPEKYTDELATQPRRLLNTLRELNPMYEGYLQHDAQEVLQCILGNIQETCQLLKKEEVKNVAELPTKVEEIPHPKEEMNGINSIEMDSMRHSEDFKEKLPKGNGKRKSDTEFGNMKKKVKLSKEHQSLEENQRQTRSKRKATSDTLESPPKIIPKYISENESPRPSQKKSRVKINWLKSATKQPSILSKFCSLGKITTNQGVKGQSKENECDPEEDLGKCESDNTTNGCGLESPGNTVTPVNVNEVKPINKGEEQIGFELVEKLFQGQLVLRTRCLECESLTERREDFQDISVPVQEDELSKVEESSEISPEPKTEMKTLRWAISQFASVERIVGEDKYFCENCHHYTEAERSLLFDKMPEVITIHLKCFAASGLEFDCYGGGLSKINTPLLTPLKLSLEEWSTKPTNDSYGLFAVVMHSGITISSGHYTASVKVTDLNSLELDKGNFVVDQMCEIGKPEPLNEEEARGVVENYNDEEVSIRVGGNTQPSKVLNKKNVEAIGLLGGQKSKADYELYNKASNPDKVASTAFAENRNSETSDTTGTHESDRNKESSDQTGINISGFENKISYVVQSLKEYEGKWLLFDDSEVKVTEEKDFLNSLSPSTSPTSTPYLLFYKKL
Sequence of Dual specificity protein kinase CLK4 (Homo sapiens) (Q9HAZ1 whole entry, looked up): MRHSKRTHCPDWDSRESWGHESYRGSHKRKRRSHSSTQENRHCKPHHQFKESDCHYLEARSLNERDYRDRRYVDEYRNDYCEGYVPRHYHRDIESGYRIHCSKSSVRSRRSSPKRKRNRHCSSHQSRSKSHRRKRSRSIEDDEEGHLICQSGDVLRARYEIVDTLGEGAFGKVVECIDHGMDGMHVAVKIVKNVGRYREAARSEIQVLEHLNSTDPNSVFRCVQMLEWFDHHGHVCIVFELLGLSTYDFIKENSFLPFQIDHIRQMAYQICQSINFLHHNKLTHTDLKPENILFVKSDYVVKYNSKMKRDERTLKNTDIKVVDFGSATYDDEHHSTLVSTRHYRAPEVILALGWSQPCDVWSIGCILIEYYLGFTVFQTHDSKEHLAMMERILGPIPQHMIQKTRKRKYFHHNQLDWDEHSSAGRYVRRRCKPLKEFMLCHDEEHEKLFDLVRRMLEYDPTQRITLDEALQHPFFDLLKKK
Sequence of Cytochrome P450 3A4 (Homo sapiens) (P08684 whole entry, looked up): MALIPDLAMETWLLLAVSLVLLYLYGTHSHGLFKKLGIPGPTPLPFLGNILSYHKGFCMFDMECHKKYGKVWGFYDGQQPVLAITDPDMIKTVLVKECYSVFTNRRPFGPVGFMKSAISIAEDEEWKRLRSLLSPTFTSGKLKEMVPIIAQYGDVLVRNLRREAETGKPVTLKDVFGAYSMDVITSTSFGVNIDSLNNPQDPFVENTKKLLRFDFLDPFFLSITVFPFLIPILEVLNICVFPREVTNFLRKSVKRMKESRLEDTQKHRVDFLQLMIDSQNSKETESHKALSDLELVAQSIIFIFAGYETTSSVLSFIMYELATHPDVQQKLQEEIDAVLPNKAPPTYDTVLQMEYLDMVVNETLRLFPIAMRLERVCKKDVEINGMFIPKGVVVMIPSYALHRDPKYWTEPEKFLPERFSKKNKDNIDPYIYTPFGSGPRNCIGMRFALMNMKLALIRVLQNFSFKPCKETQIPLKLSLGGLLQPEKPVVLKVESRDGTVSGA
Sequence of Glucocorticoid receptor (Homo sapiens) (P04150 whole entry, looked up, the tested form may be a part): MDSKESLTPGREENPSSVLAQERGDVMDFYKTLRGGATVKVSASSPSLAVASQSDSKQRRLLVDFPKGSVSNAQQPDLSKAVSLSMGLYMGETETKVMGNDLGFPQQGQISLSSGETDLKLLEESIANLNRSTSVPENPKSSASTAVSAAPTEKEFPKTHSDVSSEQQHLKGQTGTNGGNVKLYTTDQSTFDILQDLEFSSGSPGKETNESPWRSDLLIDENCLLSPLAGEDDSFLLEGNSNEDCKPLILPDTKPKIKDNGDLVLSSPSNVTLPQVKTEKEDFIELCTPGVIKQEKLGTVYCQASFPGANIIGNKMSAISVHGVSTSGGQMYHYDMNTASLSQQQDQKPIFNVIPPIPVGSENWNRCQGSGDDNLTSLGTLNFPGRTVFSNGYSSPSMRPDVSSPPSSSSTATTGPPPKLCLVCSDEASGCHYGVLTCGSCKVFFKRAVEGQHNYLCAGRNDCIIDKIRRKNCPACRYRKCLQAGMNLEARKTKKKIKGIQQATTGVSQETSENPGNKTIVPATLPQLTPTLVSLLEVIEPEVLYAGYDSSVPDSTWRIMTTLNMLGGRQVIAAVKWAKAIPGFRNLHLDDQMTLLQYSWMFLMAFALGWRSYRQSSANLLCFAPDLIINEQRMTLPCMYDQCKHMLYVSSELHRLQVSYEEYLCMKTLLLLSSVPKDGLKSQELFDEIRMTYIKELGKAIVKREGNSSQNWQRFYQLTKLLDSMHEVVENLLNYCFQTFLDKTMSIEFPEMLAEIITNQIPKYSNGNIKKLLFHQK
Sequence of Lysosomal acid glucosylceramidase (Homo sapiens) (P04062 whole entry, looked up): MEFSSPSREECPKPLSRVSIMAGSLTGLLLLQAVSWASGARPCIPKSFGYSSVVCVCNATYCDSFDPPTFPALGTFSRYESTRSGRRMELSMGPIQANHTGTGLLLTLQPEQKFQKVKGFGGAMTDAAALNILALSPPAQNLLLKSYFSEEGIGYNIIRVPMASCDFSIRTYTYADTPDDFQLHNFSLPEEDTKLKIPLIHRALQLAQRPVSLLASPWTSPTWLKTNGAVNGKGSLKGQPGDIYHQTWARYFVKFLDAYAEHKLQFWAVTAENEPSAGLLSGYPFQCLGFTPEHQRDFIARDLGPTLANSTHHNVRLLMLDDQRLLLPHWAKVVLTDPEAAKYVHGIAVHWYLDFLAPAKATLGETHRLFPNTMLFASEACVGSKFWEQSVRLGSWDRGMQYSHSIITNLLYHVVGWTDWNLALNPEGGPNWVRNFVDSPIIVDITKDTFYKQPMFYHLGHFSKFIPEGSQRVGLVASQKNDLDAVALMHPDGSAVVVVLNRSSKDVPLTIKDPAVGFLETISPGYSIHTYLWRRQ
Sequence of Cytochrome P450 2C19 (Homo sapiens) (P33261 whole entry, looked up): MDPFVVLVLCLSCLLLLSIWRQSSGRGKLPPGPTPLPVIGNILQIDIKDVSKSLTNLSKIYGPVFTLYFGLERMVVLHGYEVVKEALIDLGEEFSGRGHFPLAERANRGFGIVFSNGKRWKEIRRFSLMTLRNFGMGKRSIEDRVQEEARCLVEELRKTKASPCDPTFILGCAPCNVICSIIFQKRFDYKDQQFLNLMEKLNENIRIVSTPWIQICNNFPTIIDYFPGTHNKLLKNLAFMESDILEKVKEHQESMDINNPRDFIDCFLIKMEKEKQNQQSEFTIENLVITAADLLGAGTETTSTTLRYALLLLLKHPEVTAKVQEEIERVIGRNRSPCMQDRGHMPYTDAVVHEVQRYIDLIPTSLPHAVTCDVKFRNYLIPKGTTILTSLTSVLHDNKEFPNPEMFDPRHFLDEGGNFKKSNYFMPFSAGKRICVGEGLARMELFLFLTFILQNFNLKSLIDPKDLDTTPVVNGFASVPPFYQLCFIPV

SMILES | Potency [1] | Potency [2] | activity change, negative = inhibition [3] | activity, negative = inhibition [4] | Potency [5] | Potency [6] | Potency [7] | Potency [8] | Potency [9] | activity change, negative = inhibition [10] | max response [10, 19] [%] | max response [10, 20] [%] | Potency [11] | Potency [12] | Potency [13] | Potency [14] | activity change, negative = inhibition [15] | Potency [16] | activation [17] | Potency [18]
COc1cccc(Nc2ncc3ncc(=O)n(C)c3n2)c1 | > 11.4 µM (inactive) | 1.58 µM (active) | 0.44% (inactive) | -17.5% (inactive) | > 9.22 µM (inactive) | > 46 µM (inactive) | inactive | inactive | inactive | 4.86% (inactive) | 11.1 | 14.9 | 0.891 µM (active) | 1 µM (active) | 0.708 µM (active) | inactive |  |  |  | 
CN(C)Cc1ccccc1-c1cc(NCc2cccs2)ncn1 | > 11.4 µM (inactive) | 25.1 µM (active) |  | 1.42% (inactive) | > 46 µM (inactive) | > 46 µM (inactive) | inactive | inactive |  | 3.12% (inactive) | 23.4 | 25.3 | inactive | inactive | inactive | inactive | 9.46% (inactive) | inactive |  | 
COc1cccc(-c2ccc3ncnc(NCCNC(C)=O)c3c2)c1 | > 11.4 µM (inactive) | 3.16 µM (active) | 21% (inactive) | 11% (inactive) | > 46 µM (inactive) | > 46 µM (inactive) | inactive | inactive |  | -2.84% (inactive) | -13.2 | -16.4 | 0.355 µM (active) | 0.447 µM (active) | 0.282 µM (active) | inactive | -19.2% (inactive) | inactive | 5.52% (inactive) | 
COCCNc1ncnc2ccc(-c3ccc(N(C)C)cc3)cc12 | > 11.4 µM (inactive) | 0.251 µM (active) | 4.01% (inactive) | -5.06% (inactive) | > 46 µM (inactive) | > 46 µM (inactive) | inactive | inactive |  | -6.08% (inactive) | -1.3 | -8.9 | 8.91 µM (active) | 10 µM (active) | inactive | inactive | -29.4% (inactive) | inactive |  | 7.94 µM (active)
COc1ccc(-n2c(=O)c(CCc3ccccc3)nc3cnc(N4CCN(C)CC4)nc32)cc1 | > 11.4 µM (inactive) | inactive | -24% (inactive) | -10.4% (inactive) | > 9.22 µM (inactive) | > 46 µM (inactive) | inactive | inactive |  | 2.13% (inactive) | 12.7 | 12.5 | inactive | inactive | inactive | inactive | -22.3% (inactive) | inactive |  | 
